Screens as filed in PubChem BioAssay.
ELG1 genotox: genotoxicity induction in ELG1-luciferase HEK293T cells | Potency, µM (top dose mostly 46 µM), for inactives: at the top dose activity change, positive = activation, usual class: activators | HEK293T ELG1-luciferase reporter, luminescence, 16 h | 330,000 tested, 1.3% active | AID 504466; note: % of control where 0% means no effect; nearly all actives have a fitted effect of over 60% in size
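ELG1-luciferase HEK293T cells, 2,000/well; compound pinned in; 16 hr, 37 °C, 5% CO2; ONE-Glo, 30 min RT; luminescence on CCD imager.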
SMN2 splice enh: increases expression of the SMN2 splice variant; HEK293 SMN2-luciferase splicing reporter, luminescence, 30-36 h; Potency, µM (highest dose often 46.1 µM), without a hit: top-dose activity change, positive = activation, hits mostly activators; 210,000 tested, 2.8% active; note: % of control where 0% means no effect; nearly all actives have a fitted effect of over 55% in size
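qHTS luciferase splicing reporter: luminescence rises when SMN2 exon 7 is included in transfected HEK293 cells. Compound exposure lasted 30-36 h at 37C, with 4.5 mM final sodium butyrate as control, followed by a ONE-Glo read.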
ELG1 DNA repair: blocks ELG1-dependent DNA repair in HEK293T cells | HEK293T ELG1-luciferase reporter, luminescence, 16 h; DNA damage induced by 5-fluorouridine | Potency, µM (top dose mostly 46.1 µM), without a hit: top-dose activity change, negative = inhibition, most hits filed as inhibitors | 330,000 tested, 2.3% active | AID 504467; note: % is set by controls: 0 for no effect and ±100 for the full control effect; nearly all actives have a fitted effect of over 55% in size
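HEK293T cells expressing luciferase-tagged ELG1 (2,000/well) received 5-Fluorouridine plus compound or DMSO for 16 hr at 37 °C. Luciferase was read by ONE-Glo luminescence after 30 min at room temperature.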
Rab9 prom act: activators of Rab9 promoter | Huh7 Rab9 promoter-luciferase reporter, luminescence, 24 h | Potency, µM (top dose mostly 9.22 µM), without a hit: at the top dose activation, negative = inhibition, most hits filed as activators | 320,000 tested, 2.8% active; note: % of control where 0% means no effect; nearly all actives have a fitted effect of over 60% in size
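Huh7 reporter line, Rab9 promoter upstream of luciferase. Compound exposure 24 h at 37 °C in reduced-serum medium with 10% FBS. Read-out: luminescence.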
FLuc counter: inhibits or activates purified firefly luciferase, miR-21 counter-screen | P08659 | purified FLuc, Km substrates, luminescence inhibition | Potency, µM (highest dose often 57.5 µM), inactives show top-dose activity change, negative = inhibition, actives largely listed as inhibitors | 360,000 tested, 6.9% active | AID 588342;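 note: plate controls were vehicle for no effect and reference inhibitor for full effect; nearly all actives have a fitted effect of over 55% in size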
Target sequence (P08659 whole entry, looked up): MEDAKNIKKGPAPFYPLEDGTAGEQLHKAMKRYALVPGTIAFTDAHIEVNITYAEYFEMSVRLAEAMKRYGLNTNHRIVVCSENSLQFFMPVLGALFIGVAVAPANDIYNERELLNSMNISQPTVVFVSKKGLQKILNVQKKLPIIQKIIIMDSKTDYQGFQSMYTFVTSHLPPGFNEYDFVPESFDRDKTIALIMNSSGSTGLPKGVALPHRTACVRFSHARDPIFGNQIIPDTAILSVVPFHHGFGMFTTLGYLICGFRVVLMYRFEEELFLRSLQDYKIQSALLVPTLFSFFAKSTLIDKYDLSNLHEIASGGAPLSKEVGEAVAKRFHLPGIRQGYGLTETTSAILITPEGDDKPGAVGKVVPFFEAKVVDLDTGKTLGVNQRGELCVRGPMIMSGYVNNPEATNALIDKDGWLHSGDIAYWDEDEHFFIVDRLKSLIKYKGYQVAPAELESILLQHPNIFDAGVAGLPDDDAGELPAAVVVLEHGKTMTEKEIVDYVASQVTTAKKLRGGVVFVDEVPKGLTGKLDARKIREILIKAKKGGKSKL
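Purified P. pyralis luciferase, 10 nM final, with Km-level 10 uM D-luciferin and 10 uM ATP in 50 mM Tris acetate pH 7.5, 10 mM Mg acetate, 0.01% Tween-20, 0.05% BSA; 6-point qHTS titration about 60 µM downward; luminescence read.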
NPC1 prom act: activates the NPC1 promoter | Potency, µM (doses to about 9.22 µM), for inactives: top-dose activation, usual class: activators | Huh7 NPC1 promoter luciferase reporter, 24 h | 320,000 tested, 2.4% active; note: % of control where 0% means no effect; nearly all actives have a fitted effect of over 60% in size
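Cells: Huh7 expressing luciferase under the NPC1 promoter, 1500/well. Seeded 2 h, compound added, incubated 24 h at 37 °C. Luciferase reagent, 10 min ambient, then luminescence.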
An asterisk follows results filed as active; ? = inconclusive; · = no result given; [ ] = dose if it differs, or a comment. In the library only some 9.4% were active in any assay of this set; here they are far more common. Calls come from the whole dose curve; as a rule, active = well fitted curve in the direction sought with a large enough effect; inconclusive = small, poorly fitted or top-dose-only effect, or another doubt; inactive = no such curve, though single readings can be large; an effect the other way counts as inactive or inconclusive. Potency is the fitted concentration of half-maximal effect.

SMILES	ELG1 genotox	SMN2 splice enh	ELG1 DNA repair	Rab9 prom act	FLuc counter	NPC1 prom act
Cc1cccc(-c2nnc(-c3ccc(N)cc3)o2)c1	?	4.5µM*	?	2.8µM*	3.4µM*	?
Fc1ccc(-c2csc(N3CCSCC3)n2)cc1	0%	-11%	29%	21%	17µM*	6%
COc1cc(-c2nnc(SCCOc3cc(C)cc(C)c3)o2)cc(OC)c1OC	·	·	·	·	15µM*	·
Cc1csc2c(N3CCC(C(=O)O)CC3)ncnc12	8%	·	?	18%	17µM*	2%
O=C(Nc1ccc(C(=O)N2CCOCC2)cc1)Nc1cccc2ccccc12	?	-43%	?	-1%	15µM*	13%
CC(=O)c1ccc(S(=O)(=O)Nc2cccc(-c3ccc(N4CCOCC4)nn3)c2)cc1	2%	·	?	?	2.7µM*	?
Cc1ccccc1-n1nc(C(=O)c2cccs2)cc(-c2nc3ccccc3[nH]2)c1=N	-11%	-29%	13µM*	-4%	2%	0%
CCCn1c2c(c(=N)c3c1CCC3)CCC2	-7%	·	18µM*	-36%	-2%	-28%
COc1cccc(/C=C/C(=O)NNC(=O)c2ccncc2)c1	0%	·	0%	-1%	?	0%
CCCCn1c(Oc2ccc(C(=O)OC)cc2)nc2c1c(=O)n(C)c(=O)n2C	-14%	-23%	21µM*	-2%	-1%	0%
CC(C)CC(C(=O)NCC1CCN(Cc2ccc(F)cc2)CC1)N1Cc2ccccc2C1=O (centres undefined)	·	·	·	·	-1%	·
O=c1c(-c2cccs2)nc2cnc(Oc3cccc(Cl)c3)nc2n1C1CC1	·	1%	·	·	·	·
CCOc1cccc(C(=O)Nc2ccc(N3CCCC3)cc2)c1	18%	·	?	?	6µM*	?
CC(C)Cn1c(-c2ccc(Br)o2)n[nH]c1=S	0%	-8%	0%	-2%	3%	-1%
Cc1cccc(Cn2c(C)c(C)c3cc(C(=O)NCc4ccco4)ccc32)c1	·	·	·	·	-17%	·
C=CCNC(=O)c1nn2cccnc2c1Cl	3%	25%	?	7%	-2%	5%
CCCNc1nc(Nc2ccc(C)c(Cl)c2)c2cnn(C)c2n1	-6%	·	15µM*	-6%	-1%	-2%
O=C1c2ccccc2C(=O)c2c(O)ccc(O)c21	·	-3%	·	·	·	·
O=c1ccc2cc(S(=O)(=O)N3CCOCC3)ccc2o1	0%	7.9µM*	?	2%	9%	-4%
Cc1c(NCc2nc3ccccc3[nH]2)c(=O)n(-c2ccccc2)n1C	2%	-7%	17%	4%	15µM*	-6%
CN1CCN(Cc2nc3ccccc3c(=O)n2Cc2nc(-c3cccc([N+](=O)[O-])c3)cs2)CC1	-5%	·	?	9%	-15%	14%
COc1ccc(S(=O)(=O)N2CCC(C(=O)NCc3cccnc3)CC2)cc1Cl	2%	·	-3%	4%	2%	-5%
COc1ccc(/C=N\n2nnc3ccccc32)cc1	?	0.79µM*	?	0.22µM*	0.19µM*	0.32µM*
Fc1ccccc1/C=N/Nc1nc2ccccc2o1	?	·	?	2.2µM*	3µM*	2.8µM*
O=C(NCCSc1ccccc1)c1ccccc1Cl	13µM*	11µM*	?	3.2µM*	7.6µM*	2.5µM*
SMILES	ELG1 genotox	SMN2 splice enh	ELG1 DNA repair	Rab9 prom act	FLuc counter	NPC1 prom act
COc1ccc(CCNC(=O)CSc2nnc(-c3ccc(C)cc3)c(-c3ccc(C)cc3)n2)cc1OC	·	·	·	·	-12%	·
CC(C)COc1ccc(C(=O)Nc2cc3nn(-c4ccccc4)nc3cc2Cl)cc1	·	-2%	·	·	-2%	·
Cc1ccc(-c2cc(C(=O)NCc3ccco3)c3ccccc3n2)o1	-9%	-7%	?	14%	12µM*	-6%
O[C@@H](c1cc(-c2ccc(Cl)cc2)nc2ccccc12)C1CCCCN1 (some centres undefined)	·	1%[9.22 µM]	·	·	·	·
CSc1ccccc1-c1nnc(-c2ccc(C)cc2)o1	?	10µM*	?	?	1.5µM*	?
O=C(/C=C/c1ccc(-c2ccccc2[N+](=O)[O-])o1)c1ccc(F)cc1	0%	-4%	0%	14%	13µM*	4%
CC(C)(C)c1ccc(S(=O)(=O)c2cnc(SCC(=O)Nc3ccc4c(c3)OCCO4)[nH]c2=O)cc1	·	5%	·	·	11µM*	·
N/C(Cc1cccs1)=N\OC(=O)COc1ccccc1Cl	23µM*	-5%	?	?	24µM*	15%
Cc1ccccc1CN(c1ccc(C(=O)N2CCc3ccccc3C2)cc1)S(C)(=O)=O	-5%	-29%	15µM*	-2%	3%	-2%
Cc1nc(-c2ccc(F)cc2)sc1CCNC(=O)c1cccs1	·	·	·	·	-16%	·
CN(c1ccccc1)S(=O)(=O)c1cccc(NC(=O)c2ccc(Cl)c([N+](=O)[O-])c2)c1	-14%	·	21µM*	·	·	·
Cc1nnc(SCc2ccc(Cl)cc2Cl)[nH]c1=O	?	10%	?	-1%	?	0%
Cc1nn(C)c(C)c1S(=O)(=O)N(CC(=O)NCCc1ccc(Cl)cc1)c1ccc(C(C)C)cc1	·	-6%	·	·	0%	·
COc1ccc(C(=O)N/N=C(\c2ccccc2)c2ccccn2)cc1	?	-67%	?	-39%	?	-19%
CC(C)/C(=N\NS(=O)(=O)c1ccc(Br)cc1)c1cccs1	-5%	-10%	-8%	-3%	-1%	-6%
CCc1ccc(NC(=O)CCS(=O)(=O)c2ccc(Cl)cc2)cc1	-2%	·	-8%	8%	0%	1%
COc1ccc(CC(=O)Nc2nc(-c3ccncc3)cs2)cc1	-11%	-23%	18µM*	-6%	-9%	-8%
COc1cc(NC(=O)NC(C)c2c(-n3cccc3)sc3c2CCN(C)C3)cc(OC)c1 (centres undefined)	·	·	·	·	2%	·
O=C(c1cc(COc2c(F)cccc2F)on1)N1C[C@H]2CC[C@H]1C2	12µM*	·	?	1.6µM*	12µM*	3.2µM*
Nc1c(C(=O)Nc2ccc(Cl)c(C(F)(F)F)c2)sc2nc(-c3ccncc3)ccc12	·	-2%	·	·	0%	·
Cc1cccc(C)c1Nc1nc2ccccc2o1	-7%	-15%	-7%	-3%	5%	-2%
Cc1cccc(N2CCN(C(=O)c3c(C)nn(Cc4ccccc4Cl)c3C)CC2)c1C	-12%	-18%	21µM*	-10%	1%	1%
COc1ccc(C(=O)Nc2ccc3[nH]ncc3c2)cc1	8.2µM*	·	?	2.8µM*	1.9µM*	0.89µM*
Cc1ccc(-n2nc3c(N4CCC(C(=O)NCc5cccc(F)c5)CC4)nnc(C)c3c2C)cc1	7%	·	16µM*	-15%	4%	-3%
CCCCCCCC/C=C\CCCCCCCC(=O)N(CCO)CCO	·	-6%	·	·	·	·
